Shown are actives, neighbours in structure and some others; about 2.7% of the full set was active somewhere.
GLP-1R agonist: agonists of human GLP-1 receptor; 380,000 compounds, 0.007% hits; HEK293 GLP-1R CRE-luciferase, luminescence, 4-6 h; cells express a hypersensitive GLP-1R form; Potency, µM (titrated, usually from 45.6 µM), for the others: top-dose activation, hits mostly activators; AID 624172; further: % of control where 0% means no effect
TrxR1 substrate: substrates of rat thioredoxin reductase 1; AID 588456; O89049; purified TrxR1 substrate turnover, NADPH consumption readout; 390,000 compounds, 0.01% hits; Potency, µM (series often up to 114 µM), for the others: top-dose activity change, negative = substrate turnover; further: on the % scale 0 is the no-effect control and ±100 the full control effect; nearly all actives have a fitted effect of over 50% in size
Target sequence (O89049 whole entry, looked up): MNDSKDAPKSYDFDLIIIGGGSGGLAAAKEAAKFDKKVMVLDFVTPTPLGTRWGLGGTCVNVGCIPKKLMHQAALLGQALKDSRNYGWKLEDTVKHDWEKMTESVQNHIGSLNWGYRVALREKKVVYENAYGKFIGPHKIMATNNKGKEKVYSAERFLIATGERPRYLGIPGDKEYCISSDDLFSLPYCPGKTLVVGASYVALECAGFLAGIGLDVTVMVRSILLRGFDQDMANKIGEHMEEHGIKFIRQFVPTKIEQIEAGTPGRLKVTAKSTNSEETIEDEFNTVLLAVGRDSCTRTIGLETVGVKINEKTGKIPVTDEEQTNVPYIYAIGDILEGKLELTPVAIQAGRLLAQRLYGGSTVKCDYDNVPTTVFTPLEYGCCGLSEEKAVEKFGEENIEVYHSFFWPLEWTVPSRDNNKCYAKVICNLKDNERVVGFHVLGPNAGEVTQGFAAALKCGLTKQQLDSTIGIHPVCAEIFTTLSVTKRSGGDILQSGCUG
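Rat TrxR1, dispensed at 90 nM, was prereduced with 400 uM NADPH (final) for 5 min at ~22 deg C, then incubated with compound 15 min before 400 uM selenite. A first-read NADPH fluorescence drop versus no-compound background flagged substrates.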
mIDH1 inhibitor: inhibitors of human mutant IDH1 R132H | IDH1-R132H enzyme, NADPH consumption, diaphorase/resazurin fluorescence | O75874 | Potency, µM (doses to about 76.6 µM), for the others: top-dose activity change, negative = inhibition, hits mostly inhibitors | 390,000 compounds, 0.093% hits; further: on the % scale 0 is the no-effect control and ±100 the full control effect; nearly all actives have a fitted effect of over 65% in size
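IDH1-R132H (0.5 ug/mL dispensed) in pH 7.5 Tris buffer was preincubated 30 min with compound, then given a substrate mix of 0.016 mM NADPH and 2 mM alpha-KG for 80 min at room temperature; remaining NADPH was read by diaphorase/resazurin fluorescence.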
GLP1R inv ag: acts as inverse agonist at human GLP-1 receptor | HEK293 GLP-1R CRE-luciferase, luminescence, 24 h; GLP-1R form is constitutively active | P43220 | Potency, µM (series often up to 38.3 µM), without a hit: at the top dose activity change, negative = inhibition, hits mostly inhibitors | 410,000 compounds, 1.6% hits; further: on the % scale 0 is the no-effect control and ±100 the full control effect; nearly all actives have a fitted effect of over 55% in size
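HEK293 cells stably co-expressing constitutively active GLP-1R and a cAMP-responsive luciferase reporter were seeded in DMEM with 10% Nu serum, given compounds after 12 h, and incubated 24 h at 37 deg C. Luminescence was then read.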
HEK293 tox: cytotoxicity counter-screen for GLP-1 receptor inverse agonists. HEK293 cAMP-luciferase reporter cells, luminescence, 24 h. Potency, µM (doses to about 38.3 µM), inactives show at the highest dose activity change, negative = inhibition, actives largely listed as inhibitors. 410,000 compounds, 0.13% hits;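 further: loss of luciferase light is scored as toxicity; on the % scale 0 is the no-effect control and ±100 the full control effect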
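A 23 nL compound transfer followed 12 hours of cell culture at 37 deg C; exposure then lasted 24 hr. Luciferase assay detection reagent was dispensed and plates read for luminescence after a 12 min room-temperature wait.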
TrxR1 inh: rat TrxR1 inhibition. O89049. recombinant rTrxR1, NADPH fluorescence consumption, selenite substrate. Potency, µM (top dose mostly 114 µM), inactives show at the top dose activity change, negative = inhibition, hits mostly inhibitors. 390,000 compounds, 1% hits; further: on the % scale 0 is the no-effect control and ±100 the full control effect; nearly all actives have a fitted effect of over 65% in size
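Rat TrxR1 (90 nM in the dispensed reagent) was pre-reduced with 400 uM NADPH for 5 min at room temperature, then incubated with compound for 15 min. After 400 uM selenite was added, NADPH fluorescence (Ex 340/Em 450 nm) was followed for 8 min.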
Active calls of the source: *; ? = inconclusive; nt = not tested or not shown; [ ] = another dose, or the depositor's remark. The call rests on the fitted dose curve; in most records, active means well fitted curve in the direction sought with a large enough effect; inconclusive means small, poorly fitted or top-dose-only effect, or another doubt; inactive means no such curve, though single readings can be large; an effect the other way counts as inactive or inconclusive. Potency means the concentration at half of the fitted maximal effect.

SMILES | GLP-1R agonist | TrxR1 substrate | mIDH1 inhibitor | GLP1R inv ag | HEK293 tox | TrxR1 inh
CCCN(CCC)CCCNC(=O)Cn1ncn2c(cc3sc(CC)cc32)c1=O | nt | 2.2% | -3.1% | 0.1% | -4.3% | 10.9%
Cc1ccc(Nc2c(-c3ccc(C)s3)nc3cccc(C)n23)cc1 | nt | 55.3% | nt | nt | nt | 23.5%
Cc1[nH]c2ccccc2c1SCCNC(=O)c1ccc(Br)o1 | 3.5% | 0.0% | -3.7% | 11.2µM* | -20.6% | -2.9%
CCc1ccc(Nc2n[n+](-c3ccccc3)c(-c3c(Cl)cccc3Cl)s2)cc1 | 0.9% | -9.2% | ? | ? | 7.94µM* | -3.4%
CC(c1ccccc1)N(CCC(c1ccccc1)C1CCOC(C)(C)C1)C(=O)c1ccco1 (configuration not stated) | -38.9% | -9.2% | ? | 10µM* | -11.4% | ?
CCc1ccccc1NC(=O)C1CCN(S(=O)(=O)c2ccc3[nH]c(=O)ccc3c2)CC1 | -2.9% | -4.5%[57.1 µM] | 11.5% | 15.4% | -4.2% | 3.4%[57.1 µM]
CC(C)N(Cc1nc(-c2ccc(Cl)cc2)no1)C(=O)/C=C/c1ccccc1 | 2.3% | -8.5% | -1.9% | 11.2µM* | -1.4% | -2.5%
COc1ccc(N(C(=O)c2ccccc2C)S(=O)(=O)c2ccc(C)cc2)cc1 | nt | -2.1% | -1.2% | 10µM* | -2.5% | 11.3%
COc1ccc(C2Nc3ccccc3C(=O)N2Cc2ccco2)cc1COc1ccc(F)cc1 (configuration not stated) | -13.9% | 44.9% | 0.6% | 10µM* | -8.4% | -6.0%[57.1 µM]
Cc1cc(Nc2ccc(Cl)cc2)n(-c2cccc(Cl)c2)n1 | -4.0% | -0.4%[57.1 µM] | 1.7% | 7.94µM* | 64.2% | -3.3%[57.1 µM]
COC(=O)c1nc(N2CCN(S(=O)(=O)c3ccc(C)cc3)CC2)c2ccccc2n1 | nt | -7.4% | nt | nt | nt | ?
COc1ccc(C(=O)N/N=C/c2ccc(N3CCOCC3)o2)cc1OC | 0.5% | -10.3% | -2.8% | -17.6% | 5.4% | 28.2µM*
O=C(CCC(=O)c1ccc(F)cc1)OCc1nnc(-c2ccc([N+](=O)[O-])cc2)o1 | 14.5% | -12.0% | 5.4% | -13.8% | -21.0% | 50.1µM*
CCN(CC)CCN(C(=O)CCOc1ccccc1)c1nc2c(F)cc(F)cc2s1 | -0.2% | 2.1% | 3.5% | 0.1% | 12.0% | 11.2µM*
O=C1COc2ccc(C(=O)COC(=O)c3ccc([N+](=O)[O-])cc3Cl)cc2N1 | -6.9% | -11.0% | 10.5% | -1.1% | 9.9% | 50.1µM*
NC(=O)/C=C\C(=O)Nc1cccc(C(F)(F)F)c1 | -0.1% | 10.5% | 14.2% | 4.5% | 6.5% | 25.1µM*
CC12CCC=CC1C(c1ccc3ccccc3c1Br)N(Cc1ccccc1)C2=O (configuration not stated) | nt | -2.9% | nt | nt | nt | -19.3%
COc1cccc(CNC(=O)c2oc3c(c2C)-c2nn(Cc4cccc(Cl)c4)cc2CC3)c1 | nt | -5.2% | -8.7% | 11.2µM* | 11.5% | 46.2%
CCCC[C@@H]1CCCO[C@@](C(=O)NCc2ccccn2)(C(F)(F)F)C1 | -4.4% | -4.5% | 2.3% | 5.01µM* | 19.0% | 4.5%
CCOC(=O)Cc1ccc(NC(=O)N2CC(CC)Oc3ccccc32)cc1 (configuration not stated) | nt | 27.6% | 15.3% | -24.3% | -24.9% | 7.9%
CCOC(=O)c1c(-c2ccccc2)oc2ccc(OCC(O)CN(C)C)cc12 (configuration not stated) | 4.8% | 100.1% | 12.6% | 2.82µM* | ? | 4.9%
Cc1cc(C)nc(SCc2cc(=O)c(OC(=O)c3ccco3)co2)n1 | -5.4% | 13.8% | 9.3% | 6.2% | -5.9% | 20.6%
NC1=NC(=O)/C(=C\c2ccc(-c3ccccc3[N+](=O)[O-])o2)S1 | nt | -7.4% | nt | nt | nt | ?
CN(C)c1ccc(/C=C2\C=Cc3ccccc32)cc1 | nt | -4.8% | nt | nt | nt | -15.3%
O=C1NC2c3c(I)sc(I)c3C(=O)C2O1 (configuration not stated) | -0.8% | -2.0% | 9.7% | ? | ? | 2.51µM*
SMILES | GLP-1R agonist | TrxR1 substrate | mIDH1 inhibitor | GLP1R inv ag | HEK293 tox | TrxR1 inh
O=C(CCCSc1ccccc1)Nc1nc(-c2ccco2)c(-c2ccco2)s1 | 8.0% | -1.6% | -5.2% | ? | ? | ?
S=C(NCc1ccccc1)NNc1ccccc1 | 0.8% | 11.5%[57.1 µM] | 3.7% | 10µM* | 8.91µM* | 10.7%[57.1 µM]
CCC(Cn1nnc2ccccc2c1=O)NC(=O)Nc1cccc(C)c1C (configuration not stated) | nt | 10.6% | 8.6% | -0.9% | 1.2% | 4.1%
Cc1[nH][nH]c(=O)c1C(c1c(C)[nH][nH]c1=O)c1cn(Cc2ccc(Cl)c(Cl)c2)c2ccccc12 | 15.1% | 56.2µM* | -9.6% | ? | 2.6%[1.53 µM] | ?
Cc1cccc2c1-c1sc(C(=O)N(C)c3cccc(C(F)(F)F)c3)cc1CO2 | nt | 39.8% | 7.3% | -17.5% | 2.0% | 77.0%
CCc1ccc(NC(=O)CSc2ccc(-c3ccco3)nn2)cc1 | 4.7% | 1.1% | -2.4% | 0.6%[0.307 µM] | -3.2%[0.307 µM] | ?
CCOC(=O)C1=CN(Cc2cccc(F)c2)S(=O)(=O)NC1c1ccc(Br)cc1F (configuration not stated) | 1.4% | -12.7% | -4.4% | 10µM* | 0.9% | 11.3%
CC1(C)CC(=O)C2=C(C1)OC1=C(C(=O)CC(C)(C)C1)C2c1ccc(O)cc1O | -24.3% | 1.4% | -1.3% | ? | ? | 3.55µM*
CCN(Cc1ccccc1)C(=O)C1CCC(CNS(=O)(=O)c2ccc3c(c2)CCCC(=O)N3)CC1 (configuration not stated) | nt | -10.0%[57.1 µM] | 0.0% | -12.0% | 6.2% | -10.1%[57.1 µM]
CCc1ccc(CN2CCC(C(=O)Nc3ccc(Oc4ccccc4)nc3)CC2)o1 | 15.2% | -2.6% | -2.1% | 8.91µM* | -10.5% | -1.9%
COc1cccc(/C=N/Nc2cc(-n3nc(C)cc3-c3ccccc3)ncn2)c1O | -32.8% | -5.4% | 4.4% | 3.55µM* | 2.24µM* | -15.1%
CC1=C(C(=O)Nc2cccc(F)c2)C2(CCCCCC2)OC1=O | nt | -5.3% | 0.0% | ? | -10.7% | -2.7%
